# Screening results from PubChem.
# Shown are actives, neighbours in structure and some others; about 13% of the full set was active somewhere.
# Pf growth 48h – P. falciparum growth inhibition at 48 hours (one generation). Potency, µM (doses to about 28.7 µM), usual class: inhibitors. P. falciparum luciferase growth in erythrocytes, 48 h. AID 504832. 310,000 compounds, 5.9% hits
#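 First compound was added to culture medium, then infected red cells at 0.1% parasitemia and 2% hematocrit (final). After incubation at 37 C under 5% CO2, luciferase detection reagent was dispensed and light output recorded.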
# HCV inh – HCV inhibition; AID 651820; 340,000 compounds, 3.4% hits; Huh7.5.1 HCVcc-Cre infection, luciferase reporter, 44 h; Potency, µM (highest dose often 41.8 µM), usual class: inhibitors
#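 After 44 h co-culture of compound, cells and HCVcc-Cre (~0.5 moi), substrate is added for 15 min at room temperature and luciferase measured over 15 sec. Cells were seeded at 1,000/well and pre-cultured 4 h.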
# HCMV inh – blocks human cytomegalovirus replication; 410,000 compounds, 4.5% hits; HFF cells, HCMV-luciferase reporter, 72 h; hits give low values; activity change, negative = inhibition, % at 57.5 µM; in the data active means activity change below about -60%; inconclusive means no clear call, values can overlap the other calls; inactive means above about -39%
#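 Human foreskin fibroblasts infected with luciferase-reporter HCMV at MOI 1 PFU/cell, compounds at two doses. Luciferase measured 72 h post infection; normalized to buffer-only basal and Salinomycin (10uM) controls.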
# Pf growth 96h – P. falciparum growth inhibition at 96 hour, primary screen for plastid delayed-death inhibitors; P. falciparum luciferase reporter growth, 96 h; Potency, µM (titrated, usually from 28.7 µM), hits mostly inhibitors; 320,000 compounds, 6.9% hits
#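 P. falciparum expressing integrated firefly luciferase grown in erythrocytes (2% hematocrit, 0.05% parasitemia final) with compounds for 96 hours at 37 C, 5% CO2. Growth inhibition read as loss of luminescence after adding luciferase detection reagent.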
# A number is an active result; – = inactive; ? = inconclusive; · = no result shown. Unless noted, the call rests on the fitted dose curve; in most records, active means well fitted inhibition curve with a large enough effect; inconclusive means small, poorly fitted or top-dose-only effect, or another doubt; inactive means no such curve, though single readings can be large or run the other way.
SMILES,Pf growth 48h,HCV inh,HCMV inh,Pf growth 96h
CCOC(=O)C1CCN(CC(O)COCc2ccc3c(c2)OCO3)CC1 (configuration not stated),–,–,–,–
O=C(Nc1ccc(Br)cc1F)c1cc(S(=O)(=O)NCc2ccc(F)cc2)ccc1F,·,·,–,·
C=CCOC(=O)C1=C(C)NC(=S)NC1/C=C/c1ccccc1 (configuration not stated),?,?,–,?
CCC(C)N1CCN(C(=O)C2CCN(S(=O)(=O)c3c(C)noc3/C=C/c3ccco3)CC2)CC1 (configuration not stated),?,?,?,–
CC1=CC=CC2=NC(=O)CC(C)(C(=O)N(CC(=O)NC3CCCC3)c3ccccc3C)N12 (configuration not stated),·,–,–,–
Cc1ccc(-n2nc3c(=O)n(CCCC(=O)NCCN4CCN(C)CC4)nc(C)c3c2C)cc1,?,–,?,12µM
COc1cc2c(cc1OC)C(c1cc3cc4c(cc3[nH]c1=O)OCO4)N(C(=O)C1CC1)CC2 (configuration not stated),13µM,–,–,–
COc1ccc(C2CC(c3ccccc3)=NN2C(=O)c2ccc(F)cc2)cc1 (configuration not stated),12µM,–,–,–
COc1ccc(S(=O)(=O)NCCc2sc3nc(-c4ccc(C)cc4)nn3c2C)cc1C,·,·,-94,·
CCCCCn1c(=O)[nH]c2cc(C(=O)Nc3cc(OC)cc(OC)c3)ccc2c1=O,·,·,–,·
COc1ccc(/C=N\NC(=O)c2ccc(F)cc2)cc1COc1cc(F)ccc1[N+](=O)[O-],–,10µM,–,–
CC(=O)Nc1ccc(NC(=O)C2Cc3c(-c4ccc(Cl)cc4)ccnc3O2)cc1 (configuration not stated),·,·,–,·
O=C(CCC(=O)OCCOc1ccccc1)OCCOc1ccccc1,·,·,-98,·
Oc1ccc(/C=N/Nc2cc(N3CCCC3)nc(N3CCCC3)n2)cc1,?,?,?,2.1µM
Cc1cc(C)c2c(=N)c3ccccc3n(CCCCCCCCn3c4ccccc4c(=N)c4c(C)cc(C)nc43)c2n1,·,–,-75,·
CC(=O)N1N=C(c2ccccc2)CC1c1cn(Cc2ccccc2)c2ccccc12 (configuration not stated),?,25µM,-87,?
Clc1ccc2c(N/N=C/c3ccc(Br)cc3)ccnc2c1,0.33µM,11µM,-73,1.5µM
COCC(C)n1c(SCC(=O)NC(=O)Nc2ccc3c(c2)OCCO3)nc2ccccc2c1=O (configuration not stated),12µM,–,–,?
CC1=CC(C)C(CN(CCC[N+](C)(C)C)C(=O)Nc2ccccc2)C(C)C1 (configuration not stated),?,–,–,12µM
CCc1ccc(NC(=O)CC2C(=O)N(c3cccc(C)c3)C(=O)N2CCC(C)C)cc1 (configuration not stated),·,·,–,·
Cc1cc(C(=O)c2ccc(C(C)(C)C)cc2)c(NC(=O)CCl)s1,–,?,-65,–
COc1ccccc1N1C(=O)N(C(C)=O)C2C1Nc1ccccc1N2C (configuration not stated),4.7µM,?,–,?
CSc1nnc(-c2cnccn2)n1CCCN1CCCC1=O,–,–,–,7.38µM
O=C(Nc1nc2ccccc2[nH]1)c1ccc(Cl)c(S(=O)(=O)N2CCCC2)c1,·,22µM,·,–
O=S(=O)(c1ccc(NC(=S)NN=C(Cc2ccccc2)Cc2ccccc2)cc1)N1CCOCC1,–,10µM,–,?
SMILES,Pf growth 48h,HCV inh,HCMV inh,Pf growth 96h
COc1ccc(-c2csc(Nc3ccccc3)[n+]2CC(O)c2ccc([N+](=O)[O-])cc2)cc1 (configuration not stated),1.31µM,8.91µM,–,1.47µM
CC(=O)Oc1ccc2ccccc2c1C(NC(=O)Cc1ccccc1)c1ccc(Cl)cc1 (configuration not stated),4.7µM,10µM,–,2.9µM
COc1ccc(CNC(=O)CCc2c(C)nn(-c3ccc(N4CCCC4)nn3)c2C)c(OC)c1,·,·,–,·
Cc1ccc(OCCCC(=O)NCc2ccco2)c(C)c1,4.1µM,·,·,–
CN1C(=O)[C@@H]2C[C@@]3([C@@]45C[C@H]6C(=O)N(C)[C@@H](Cc7ccccc7)C(=O)N6[C@@H]4Nc4ccccc45)c4ccccc4N[C@H]3N2C(=O)[C@@H]1Cc1ccccc1,11.7µM,?,-68.1,?
c1ccc(CSc2nc3ncncc3[nH]2)cc1,–,–,?,–
CCCCN(C)C(=O)c1ccc(Nc2nc(C(N)COCc3ccccc3)cs2)nc1 (configuration not stated),·,·,–,·
CCn1cc(C(=O)O)c(=O)c2cc(F)c(N3CCN(C(=S)NC(=O)c4cccc(C)c4)CC3)cc21,?,–,–,–
Cc1c(C(=O)Nc2nnc(C(F)(F)F)s2)oc2ccccc12,–,·,-84.5,–
O=C(O)c1ccc(CNCc2cccc(OCc3ccc(F)cc3)c2)cc1,–,–,?,–
COc1ccc(NC(=O)C(=O)NCCc2csc(-c3ccc(Cl)cc3)n2)cc1OC,·,·,–,·
